# High-throughput results deposited in PubChem by National Center for Advancing Translational Sciences (NCATS).
# TrxR1 inh: qHTS Assay for Inhibitors of Mammalian Selenoprotein Thioredoxin Reductase 1 (TrxR1): qHTS; 1% of 390,000 active; Potency, µM (highest dose often 114 µM), without a hit: at the top dose activity change, negative = inhibition, usual class: inhibitors; recombinant rTrxR1, NADPH fluorescence consumption, selenite substrate; AID 588453, 2011; Thioredoxin reductase 1, cytoplasmic (Rattus norvegicus), O89049; note: nearly all actives have a fitted effect of over 65% in size
#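 Rat TrxR1 (90 nM in the dispensed reagent) was pre-reduced with 400 uM NADPH for 5 min at room temperature, then incubated with compound for 15 min. After 400 uM selenite was added, NADPH fluorescence (Ex 340/Em 450 nm) was followed for 8 min.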
# TrxR1 substrate: qHTS Assay for Substrates of Mammalian Selenoprotein Thioredoxin Reductase 1 (TrxR1): qHTS | Thioredoxin reductase 1, cytoplasmic (Rattus norvegicus), O89049 | purified TrxR1 substrate turnover, NADPH consumption readout | Potency, µM (titrated, usually from 114 µM), without a hit: at the top dose activity change, negative = substrate turnover | 0.01% of 390,000 active | AID 588456, 2011; note: nearly all actives have a fitted effect of over 50% in size
#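 Rat TrxR1, dispensed at 90 nM, was prereduced with 400 uM NADPH (final) for 5 min at ~22 deg C, then incubated with compound 15 min before 400 uM selenite. A first-read NADPH fluorescence drop versus no-compound background flagged substrates.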
# mIDH1 inhibitor: qHTS for Inhibitors of mutant isocitrate dehydrogenase 1 (IDH1): qHTS; Potency, µM (top dose mostly 76.6 µM), inactives show at the highest dose activity change, negative = inhibition, hits mostly inhibitors; 0.093% of 390,000 active; IDH1-R132H enzyme, NADPH consumption, diaphorase/resazurin fluorescence; AID 602179, 2012; note: nearly all actives have a fitted effect of over 65% in size
#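 IDH1-R132H (0.5 ug/mL dispensed) in pH 7.5 Tris buffer was preincubated 30 min with compound, then given a substrate mix of 0.016 mM NADPH and 2 mM alpha-KG for 80 min at room temperature; remaining NADPH was read by diaphorase/resazurin fluorescence.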
# Eya2 inh: qHTS Assay for Inhibitors of the Phosphatase Activity of Eya2. 0.006% of 330,000 active. Potency, µM (top dose mostly 76.9 µM), for inactives: at the highest dose activity, negative = inhibition, most hits filed as inhibitors. recombinant Eya2, OMFP fluorescence dephosphorylation (OMFP is methylfluorescein phosphate). Protein phosphatase EYA2 (Homo sapiens), O00167
# Target sequence (O00167 whole entry, looked up): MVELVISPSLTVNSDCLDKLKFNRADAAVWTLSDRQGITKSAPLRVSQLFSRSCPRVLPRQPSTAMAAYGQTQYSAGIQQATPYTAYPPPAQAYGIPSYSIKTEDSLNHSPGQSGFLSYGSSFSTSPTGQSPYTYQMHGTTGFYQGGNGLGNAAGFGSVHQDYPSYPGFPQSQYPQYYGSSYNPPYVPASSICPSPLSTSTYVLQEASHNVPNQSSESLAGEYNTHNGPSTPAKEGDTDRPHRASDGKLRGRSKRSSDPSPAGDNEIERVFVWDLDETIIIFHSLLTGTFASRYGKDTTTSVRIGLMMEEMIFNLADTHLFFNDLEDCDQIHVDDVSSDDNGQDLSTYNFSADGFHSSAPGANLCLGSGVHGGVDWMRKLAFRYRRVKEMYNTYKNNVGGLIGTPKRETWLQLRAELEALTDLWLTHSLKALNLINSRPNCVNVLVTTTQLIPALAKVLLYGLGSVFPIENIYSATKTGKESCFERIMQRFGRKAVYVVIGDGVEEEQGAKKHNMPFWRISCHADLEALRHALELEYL
#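 Eya2 protein (added as 0.2 uM solution) was preincubated with compound for 10 min at ambient temperature in 50 mM HEPES pH 7.5, 50 mM NaCl, 5 uM MgCl2, 0.05% BSA, 1 mM DTT. OMFP (added at 50 uM) then reacted 10 min; fluorescence read at 485/525 nm.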
# RGS4 inh: Inhibitors of Regulator of G Protein Signaling (RGS) 4: qHTS; Potency, µM (highest dose often 114 µM), without a hit: top-dose activity change, negative = inhibition, actives largely listed as inhibitors; Transcreener GDP fluorescence polarization, RGS4-accelerated GTP hydrolysis; 0.039% of 390,000 active; Regulator of G-protein signaling 4 (Homo sapiens), P49798; note: nearly all actives have a fitted effect of over 75% in size
#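 MLSMR compounds (23 nl, pin-transferred) preincubated 10 min at room temperature with a 500nM (2x) first reagent, then RGS4 at 900nM (2x) plus Transcreener GDP mix added; fluorescence polarization (620/688 nm) read before and after 90 min at 30 °C.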
# * = called active by the depositor; ? = inconclusive; nt = not tested or not shown; [ ] = remark or other dose. Compounds with a hit are over-represented: about 1.1% of the library has one in this group of screens. Calls come from the whole dose curve; as a rule, active = well fitted curve in the direction sought with a large enough effect; inconclusive = small, poorly fitted or top-dose-only effect, or another doubt; inactive = no such curve, though single readings can be large; an effect the other way counts as inactive or inconclusive. % is set by controls: 0 for no effect and ±100 for the full control effect; potency is the fitted concentration of half-maximal effect.
SMILES,TrxR1 inh,TrxR1 substrate,mIDH1 inhibitor,Eya2 inh,RGS4 inh
C=C(C)CSc1cc(C)c(C#N)c2nc3ccccc3n12,11µM*,35%,-1%,7%,-36%
NN/C(=C\[N+](=O)[O-])Nc1ccc(Cl)cc1,16µM*,0%,2%,-14%,-12%
Cn1nnnc1Sc1ncnc2scc(-c3cccs3)c12,45µM*,0%,nt,-20%,-22%
Cc1cc(Nc2c(C)n(C)n(-c3ccccc3)c2=O)n2c(nc3ccccc32)c1C#N,35µM*,5%,6%,6%,1%
O=C(Cn1ncc2c([nH]c3ccccc32)c1=O)N1CCc2ccccc2C1,4%,-8%,6%,?,2%
CN(C)S(=O)(=O)c1ccc(N)c([N+](=O)[O-])c1,3%[2.29 µM],-2%[2.29 µM],-20%,-32%,15%
C=CCn1c(SCC(=O)NCCCC)nc2scc(-c3ccco3)c2c1=O,45µM*,-2%,4%,-2%,?
CCOc1ccc(N/C(=C(/C(Cl)=C(Cl)Cl)[N+](=O)[O-])n2cncn2)cc1,nt,nt,nt,7%,nt
CCCc1cc(=O)oc2cc(C)cc(OCC(=O)Nc3ccc(S(N)(=O)=O)cc3)c12,20µM*,-5%,9%,-1%,-15%
O=C(NC(=S)Nc1ccc(S(=O)(=O)N2CCCCC2)cc1)c1ccccc1,11µM*,3%[57.1 µM],-3%,15%,26%
CCOc1ccc(C(=O)CCN2CCCCC2)cc1,0.71µM*,13%,0%,6%,?
COc1ccc(NC(=O)c2cccc([N+](=O)[O-])c2)cc1,5%[57.1 µM],5%,10%,0%,10%
CCOc1ccc(C(=O)NC2C(=O)N3C(C(=O)O)=C(COC(C)=O)CSC23)cc1OCC (stereo unspecified),56µM*,-6%,7%,5%,-36%
O=C(CCN1CCN(c2ccccc2F)CC1)c1ccc(Br)cc1,0.28µM*,10%,6%,20%,?
COc1ccc(-c2c(C#Cc3ccsc3)c3ccccc3n2C)cc1,10µM*,14%[57.1 µM],10%,3%,-30%
Cc1ccccc1Nc1nc(N)nc(COC(=O)c2cccc(S(=O)(=O)NCc3ccccc3)c2)n1,-4%,1%,3%,-10%,-9%
CC(=O)N1CCN(CC(=O)Nc2ccccc2Sc2ccc(Cl)cc2)CC1,-8%,2%,6%,-5%,-10%
CCN(CC)C(=O)c1sc(NC(=O)Cc2cccs2)c(C#N)c1C,15%,1%,0%,-10%,0%
Cc1cc2c(C)cc(=O)[nH]c2cc1NC(=O)CCl,20µM*,2%,2%,-8%,-24%
O=C(O)c1cc(/C=C/C(=O)c2cc(F)ccc2O)c2c(c1)COCO2,45µM*,-11%,-5%,-4%,?
COc1cccc(C(=O)NCCN2CCN(c3ccc(Cl)cc3)CC2)c1,8%[57.1 µM],2%[57.1 µM],-7%,6%,16%[56.9 µM]
COc1ccccc1NS(=O)(=O)c1cc(C(=O)NC2CCN(Cc3ccccc3)CC2)ccc1C,27%,5%,2%,nt,14%
Cc1nc2sc3c(c2c(=O)[nH]1)CCCC3,13%,-3%,18%,-11%,20%
COc1ccc(NC(=O)C2C(=O)N(CCO)C3(C)CC2c2ccccc2O3)cc1 (stereo unspecified),-6%,-4%,23%,-4%,6%
COCCn1nnnc1C(c1cc2cc(C)cc(C)c2[nH]c1=O)N1CCN(c2ccccc2F)CC1 (stereo unspecified),?,13%,8%,-39%,-20%
